# Test results reported in PubChem BioAssay AID504430 (National Center for Advancing Translational Sciences (NCATS), 2011).
# The list shows a part of the results. Activity calls are given as the source filed them.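 How the source made its calls: active means compounds that block the splicing kinase Clk1 enough to give a fitted half-inhibition concentration; inactive means the rest.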
# Target: Dual specificity protein kinase CLK1 (Homo sapiens) (UniProt P49759)
# Experiment: Kinase Inhibition Study on Inhibitors of CDC-like Kinase 1 (Reaction Biology data)
# Settings: recombinant Clk1 kinase assay, 10 uM ATP
# Excerpt: NIH Molecular Libraries Probe Production Centers Network [MLPCN] NIH Chemical Genomics Center [NCGC] MLPCN Grant: 1R03MH084827-01 Assay Submitter (PI): Tom Misteli NCGC Assay Overview: Alternative splicing of pre-mRNAs plays a major role in the regulation of eukaryotic gene expression. Alternative splicing is now thought to be one of the primary reasons for the complexity of higher organisms leading to an average of three protein isoforms per gene. Aberrant splicing can lead to a number of diseases and is known to play a role in rare genetic diseases such as progeria syndrome. Hutchinson-Gilford Progeria Syndrome (HGPS) is a pediatric premature aging disease caused by a spontaneous mutation in the lamin A/C (LMNA) gene due to a single point mutation in the lamin A gene effecting 1 in 4 million people. To identify both specific splicing modulators of the lamin A gene as well as general splicing modulators, a cell-based HTS assay was developed using a minigene reporter system (AIDs, 1459 & 1487). […] This AID summarizes the characterization of lead compounds in Clk1.
# All kinase reactions were performed using 10 uM ATP in the assay. 100% activity was taken from kinase reactions with DMSO alone (the vehicle used for compound stock solutions).
# Dual specificity protein kinase CLK1 (Homo sapiens), sequence (P49759 whole entry, looked up): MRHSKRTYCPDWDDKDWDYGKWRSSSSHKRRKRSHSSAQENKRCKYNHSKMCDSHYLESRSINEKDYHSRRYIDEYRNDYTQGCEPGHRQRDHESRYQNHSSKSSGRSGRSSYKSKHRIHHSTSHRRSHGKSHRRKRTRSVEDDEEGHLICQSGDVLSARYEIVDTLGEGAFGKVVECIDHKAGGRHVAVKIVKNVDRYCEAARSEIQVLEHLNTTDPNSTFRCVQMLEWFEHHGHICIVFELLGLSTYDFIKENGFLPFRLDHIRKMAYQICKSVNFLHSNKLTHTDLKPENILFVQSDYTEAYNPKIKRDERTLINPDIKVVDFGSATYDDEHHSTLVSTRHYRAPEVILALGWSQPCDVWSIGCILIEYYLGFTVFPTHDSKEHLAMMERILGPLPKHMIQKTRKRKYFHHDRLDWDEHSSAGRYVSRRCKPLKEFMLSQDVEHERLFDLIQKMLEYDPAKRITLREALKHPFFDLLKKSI
row,SMILES,Potency
1,CC(Nc1ncnc2ccc(-c3ccc4c(c3)OCO4)cc12)c1ccco1 (stereo not drawn),5750 nM (active)
2,c1nc(N2CCOCC2)c2cc(-c3ccc4c(c3)OCO4)ccc2n1,1110 nM (active)
3,CN(Cc1cncn1C)c1ncnc2ccc(-c3ccc4c(c3)OCO4)cc12,2800 nM (active)
